Molecules are shown by their SMILES. The campaign covered roughly 100,000 compounds. About 620 (0.62%) were called active. This is one part of a sample in which actives are shown more often than they occur. Unmarked numbers belong to inactive results. The calls were made as follows: active = z-score of 3 or more in at least 2 runs; inactive = the rest.

This assay can be described thus: TAR RNA-Tat peptide displacers, HIV-1, primary screen, biochemical, FRET, FAM/TAMRA-labeled Tat (AID 1259389). The following applies: HIV-1 TAR RNA, Tat peptide displacement FRET; active compounds read high.
With `O=C(NC1CCCC1)c1ccc2c(=O)[nH]c3c(C(=O)NCC4CCCO4)sc(=S)n3c2c1` (centres undefined), the z-score was 9.34.

As to `O=S(=O)(c1ccc(C2Nc3ccc(Cl)cc3C3C=CCC32)cc1)N1CCOCC1` (centres undefined), the z-score is -2.45.

On to `CC(CNc1c(-c2ccc(Cl)cc2)c(=O)c1=O)c1ccccc1` (centres undefined), for which the z-score was -0.61.

As for `CCN(CC)c1nc2c(S(=O)(=O)c3ccc(Cl)cc3)nnn2c2ccsc12`, the z-score is -1.01.

For the molecule `O=C(c1cc(-c2ccccc2)n[nH]1)N1CCn2c1nc1ccccc12`, the z-score is 0.42.

As for `CCOC(=O)C1CCN(C2C(=O)c3ccccc3N2C(C)=O)CC1` (centres undefined), the z-score was 1.39.

On to `CCOC(=O)c1sc(=S)n2c1[nH]c(=O)c1ccc(C(=O)OC)cc12`, for which the z-score was 3.58.

For `Cc1cc(NS(=O)(=O)c2ccc(-n3cccn3)cc2)ccc1Br`, the z-score is 0.31.

For the molecule `O=C1CSc2ccc(S(=O)(=O)NCc3ccccc3)cc2N1`, the z-score is 0.46.

Consider `CNC(=O)c1c(NC(=O)CCSc2ccccc2)sc2c1CCC2`, for which the z-score is 0.4.

Regarding `COc1ccccc1N1CCN(Cc2cc(=O)n3nc(C4CCCCC4)sc3n2)CC1`, the z-score is 0.09.

As for `Oc1ccc2ncccc2c1C(Nc1ccccn1)c1cccc(Br)c1` (centres undefined), the z-score is 10.7.

On to `CCSc1ncc(CO)n1Cc1ccc(F)cc1`, for which the z-score is 0.78.

With `C=C(C)Cn1c(CN2CCOCC2)nc2ccccc21`, the z-score is 0.03.

As to `Cn1cc(NC(=O)Nc2cccc(Cl)c2)c2ccccc2c1=O`, the z-score was -0.05.

`C[C@@H]1O[C@@H](O[C@H]2[C@@H](Oc3cc(O)c4c(c3)O[C@H](c3ccc(O)cc3)CC4=O)O[C@H](CO)[C@@H](O)[C@@H]2O)[C@H](O)[C@H](O)[C@H]1O`: the z-score was 2.09.

For the molecule `O=C(Cn1nc(-c2ccccc2)c2cnc3cc4c(cc3c21)OCCO4)NC1CCCC1`, the z-score is -0.04.

`Cc1nn2c(=O)cc(CSc3nnc(COc4ccccc4C)n3C)nc2s1`: the z-score is -1.46.

Turning to `CC1CCN(S(=O)(=O)c2ccc3[nH]c(=O)ccc3c2)CC1`, the z-score was -0.99.

Take `CC1CCC(NC(=O)C2(C)Cn3c(cc4occc43)C(=O)N2CCN(C)C2CCCCC2)CC1` (centres undefined): the z-score was 0.99.

Take `COC(=O)c1ccc(N2CSC3=C(C#N)C(c4ccc(Cl)cc4)CC(=O)N3C2)cc1` (centres undefined): the z-score is -0.23.

For the molecule `c1ccc(CSc2nnc(-c3ccco3)c(-c3ccco3)n2)cc1`, the z-score is 8.76 (active).

For the molecule `O=C(Cn1c(=O)sc2ccccc21)NCCC1=CCCCC1`, the z-score was 0.76.

For `O=C1COc2cc(S(=O)(=O)CCC(=O)N3CCCC3)c(Cl)cc2N1`, the z-score is 0.78.

For `COc1cc(NC(=O)NCC2CCCO2)cc2sc(NS(=O)(=O)c3ccccc3)nc12` (centres undefined), the z-score was 0.36.

Turning to `CCNc1nc(NCCN(C)C)nc2c1cnn2C`, the z-score is 1.49.

As for `O=C(NC1CCCCC1)c1ccc(CNc2c(N3CCCC3)c(=O)c2=O)cc1`, the z-score is 2.73.

In the case of `CC(C)OCCCNc1c(-c2ccc(C(C)C)cc2)c(=O)c1=O`, the z-score is 10.9 (active).

As to `NC(=O)C1CCN(c2nc3c(S(=O)(=O)c4cccc(Cl)c4)nnn3c3ccsc23)CC1`, the z-score was 0.52.

For `Cc1cc(-c2ccc(S(=O)(=O)N3CCc4ccccc4C3)s2)on1`, the z-score is 0.06.

For `Cc1n[nH]c(C)c1Nc1nc(-c2ccc(O)c(O)c2)cs1`, the z-score is 28.7 (active).

Regarding `CCOCc1nc(N2CCOCC2)sc1C(=O)NCc1ccco1`, the z-score was 1.59.

For the molecule `COc1ccc(-c2nnc(-c3ccccc3)o2)cc1S(=O)(=O)N1CCc2ccccc2C1`, the z-score is 0.08.

With `O=C(NCc1ccc2c(c1)OCO2)c1sc(=S)n2c1[nH]c(=O)c1ccccc12`, the z-score was 8.38 (active).

In the case of `CCSc1nc2c(c(=O)[nH]1)C(c1ccc(OC)c(Br)c1)CC(=O)N2` (centres undefined), the z-score is 1.43.

Regarding `CCOc1ccc2nc(Nc3ncc4c(n3)CC(c3ccco3)CC4=O)nc(C)c2c1` (centres undefined), the z-score is 13.8 (active).

For `Cc1nc(-c2ccc(C)c(S(=O)(=O)Nc3ccc(Cl)cc3F)c2)cs1`, the z-score was 1.67.

As for `Cc1c(C(=O)N2CCOCC2)oc2c1-c1nn(CC(=O)NC3CCCc4ccccc43)cc1CC2` (centres undefined), the z-score was 3.05.

In the case of `COc1cc(C)c(S(=O)(=O)N2CCc3cc4cc(C)ccc4nc32)cc1C`, the z-score was -1.52.

For the molecule `CCOC(=O)c1noc2nc(C)nc(Nc3ccccc3)c12`, the z-score was 0.17.

Turning to `O=C(Nc1nc2nc(-c3ccccc3)cc(=O)n2[nH]1)C1CC1`, the z-score was 2.82.

`COC(=O)c1ccc2c(=O)n3nc(Nc4ccc(F)c(F)c4)sc3nc2c1`: the z-score is -0.18.

Turning to `COc1cc(C2CC(=O)N3CN(c4ccc(Br)cc4)CSC3=C2C#N)ccc1O` (centres undefined), the z-score was 24.7 (active).

In the case of `C=CCN(Cc1nc(-c2cccc(C)c2)no1)S(=O)(=O)c1ccccc1`, the z-score was 1.74.

With `O=C(NCc1ccc2c(c1)OCO2)C(=O)c1c[nH]c2ccccc12`, the z-score is -0.39.

On to `O=c1c2ccccc2nc2sc(Nc3ccc4c(c3)OCO4)nn12`, for which the z-score was 18.8 (active).

For the molecule `C[C@@H]1O[C@@H](OC[C@H]2O[C@@H](Oc3cc(O)c4c(c3)O[C@H](c3ccc(O)c(O)c3)CC4=O)[C@H](O)[C@@H](O)[C@@H]2O)[C@H](O)[C@H](O)[C@H]1O`, the z-score is 3.52 (active).

With `COc1cccc(Nc2c(O)c(=O)c2=O)c1`, the z-score is -0.8.

For the molecule `COc1ccc(Cl)cc1N1CC(O)=C(c2nc3ccccc3n2C)C1=N`, the z-score is 0.34.

(Values after PubChem BioAssay AID1259389 (Center for Chemical Genomics, University of Michigan, 2018).)
